Sampled rows, rich in hits. Any-hit rate of the full collection: about 1.4%.
EPAC2 agonist: agonists of human EPAC2 (RAPGEF4); EPAC2 activation, biochemical qHTS; response scale: 100% = 6.5 mM cAMP response; actives 0.079% (n = 360,000); Potency, µM (titrated, usually from 154 µM), actives largely listed as activators; further: nearly all actives have a fitted effect of over 50% in size
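Nucleotide exchange monitored as fluorescence drop when BODIPY-GDP leaves Rap1B. Reaction: 100 nM EPAC2, 250 nM RAP1B-BODIPY-GDP, 50 uM GDP, room temperature, kinetic read over 30 min. Activity expressed relative to 6.5 mM cAMP.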
KCNH2 3.1 block: KCNH2 3.1 (human) potassium channel inhibition | U2OS KCNH2 3.1, thallium flux FluxOr; hits give low values | activity change, % (tested at about 1.8 µM) | actives 0.95% (n = 340,000);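 active means maximum activity change below -70%; inconclusive means maximum activity change from -70% to -50%; inactive means maximum activity change above -50%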;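 further: thallium influx rate constant from kinetic fluorescence after stimulation buffer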
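Kinetic fluorescence (2 min after stimulation buffer) measures Tl+ influx through KCNH2 3.1 expressed by viral transduction in U2OS cells; the rate constant is normalized against DMSO controls serving as positive and negative references.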
EPAC1 antag: blocks human EPAC1 exchange factor; EPAC1 GEF assay, Rap1b-BODIPY-GDP exchange fluorescence; Potency, µM (doses to about 115 µM), usual class: inhibitors; actives 0.14% (n = 360,000); further: nearly all actives have a fitted effect of over 50% in size
EPAC1 agonist: agonists of human EPAC1 | O95398 | EPAC1 agonist qHTS, biochemical assay; response scale: 100% = response to 6.5 mM cAMP | Potency, µM (top dose mostly 154 µM), usual class: activators | actives 0.073% (n = 360,000) | AID 720707; further: nearly all actives have a fitted effect of over 60% in size
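EPAC1 100 nM, Rap1B–BODIPY-GDP 250 nM, unlabeled GDP 50 uM; compound titration; 5 min RT; kinetic read ex480/em540 at 5-min intervals ×30 min; data normalized to 6.5 mM cAMP agonist control.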
hERG WT inh: KCNH2 (human, wildtype) channel inhibition; Q12809; U2OS, BacMam KCNH2, thallium flux FluxOr; hits give low values; activity change, % at 1.84 µM; actives 0.37% (n = 340,000);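 active means maximum activity change below -70%; inconclusive means maximum activity change between -70% and -50%; inactive means maximum activity change above -50%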
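U2OS cells were transduced with wild-type KCNH2 virus (2.03 x 10^8 / mL) for 4 h at room temperature, then cultured overnight at 37 C. Thallium flux was read with FluxOr dye. Rate constants were normalized to DMSO controls.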
EPAC2 antagonist: antagonists of human EPAC2 | EPAC2 GEF exchange of Rap1B-BODIPY-GDP, fluorescence | Potency, µM (highest dose often 114 µM), most hits filed as inhibitors | actives 0.18% (n = 360,000); further: nearly all actives have a fitted effect of over 45% in size
Large screens that a line does not name were inactive. Unless noted, the call rests on the fitted dose curve; in most records, active means well fitted curve in the direction sought with a large enough effect; inconclusive means small, poorly fitted or top-dose-only effect, or another doubt; inactive means no such curve, though single readings can be large; an effect the other way counts as inactive or inconclusive.

COc1ccc(-c2nc[nH]c2[N+](=O)[O-])cc1	none
Cc1ccc2c(c1)N(C(=O)CCC(=O)N1CCC(C(N)=O)CC1)CC(C)O2 (stereo not given)	none
COc1ccc(N2CCN(CC(O)COC(c3ccccc3)c3ccccc3)CC2)cc1 (stereo not given)	KCNH2 3.1 block -105, hERG WT inh inconclusive
CCc1ccc(NC(=O)c2sc3nc(C)nc(N4CCN(c5ccccn5)CC4)c3c2C)cc1	KCNH2 3.1 block inconclusive
CCn1c(=O)c(C(=O)CN(C)Cc2ccc(F)cc2)c(N)n(Cc2ccccc2)c1=O	KCNH2 3.1 block -84.3
Nc1cccc2c1C(=O)N(CC(=O)NC13CC4CC(CC(C4)C1)C3)C2=O	hERG WT inh -105
O=C(CC1CCCC1)N1CCCC(Nc2ccc(F)cc2)C1 (stereo not given)	KCNH2 3.1 block -96
COc1ccc(Nc2nc(N)nc(CN3CCC(Cc4ccccc4)CC3)n2)cc1	KCNH2 3.1 block -116.0
Cc1noc(C)c1CSc1nc2[nH]ncc2c(=O)n1-c1ccccc1	none
CCCCCCn1nc(C(=O)OCC(=O)NC2CCS(=O)(=O)C2)c2ccccc2c1=O (stereo not given)	none
Cc1cc(C)cc(-n2nnc(C(=O)NCc3ccccc3)c2N)c1	none
CC1CC1C(=O)OCC(=O)NNC(=O)c1ccc([N+](=O)[O-])cc1 (stereo not given)	none
CC(Oc1ccc(Cl)cc1Cl)c1ccn[nH]1 (stereo not given)	EPAC2 antagonist 44.7µM
Cc1nc(-c2ccccc2)sc1C(=O)O	none
CC1CCN(S(=O)(=O)c2ccc3c(c2)N(CC(=O)NCCCN2CCCCC2C)C(=O)CS3)CC1 (stereo not given)	none
CCOc1ccc(N2C(=O)CN=C2Nc2ccccc2F)cc1	EPAC2 agonist inconclusive
O=S(=O)(Nc1nc2ccccc2nc1Nc1ccc2c(c1)OCO2)c1ccc(F)cc1	none
COc1ccc(CNC(=O)C2CCN(S(=O)(=O)c3ccc4c(c3)CC(C)N4C(=O)C3CC3)CC2)cc1 (stereo not given)	none
Cc1c(Cl)cccc1-c1ccc(C(=O)N2CCN(c3ccc([N+](=O)[O-])cc3)CC2)o1	KCNH2 3.1 block -80
CC(C)OCCCNC(=O)C1CCC(CNS(=O)(=O)c2ccc(Cl)cc2)CC1 (stereo not given)	EPAC1 antag inconclusive
COc1ccc2cc(C3CC(c4ccco4)=NN3S(=O)(=O)c3ccccc3)c(Cl)nc2c1 (stereo not given)	KCNH2 3.1 block -83
COc1ccc(O)c(CN2CCN(C/C=C/c3ccccc3)CC2)c1	none
O=C(Cc1ccc(F)cc1)N1CCN(c2ccc([N+](=O)[O-])cc2)CC1	none
CCc1nc2c(OCC3CCCCC3)cccn2c1N(C)C(=O)c1ccc(C)cc1	EPAC2 antagonist inconclusive (no result: KCNH2 3.1 block, hERG WT inh)
O=C(Nc1ccc(S(=O)(=O)N2CCOCC2)cc1)c1ccc(S(=O)(=O)N2CCOCC2)cc1	none
CCN(CC)c1ccc(S(=O)(=O)N2CCOCC2)cc1NC(=O)CSc1nncs1	KCNH2 3.1 block -187, hERG WT inh -215
O=C([O-])c1ccccc1-[n+]1c(-c2ccccc2)cc(-c2ccccc2)cc1-c1ccccc1	none
CC1CCN(S(=O)(=O)c2ccc3c(c2)c(=O)c(C(=O)N2CCOCC2)cn3C)CC1	KCNH2 3.1 block -127.1
O=S(=O)(Nc1c(S(=O)(=O)c2ccccc2)c2nc3ccccc3nc2n1C1CCCCC1)c1ccccc1	EPAC1 antag 40µM, EPAC2 antagonist inconclusive
CCN(CC(=O)Nc1c(F)cccc1F)C(=O)CN(C)S(=O)(=O)c1ccc(F)cc1	none
Cc1ccc(CN(CC(O)COc2cccc3[nH]cc(C)c23)C(C)(C)C)cc1 (stereo not given)	KCNH2 3.1 block -74, EPAC2 antagonist inconclusive
C(#Cc1ccccc1)C[N+]1(CC#Cc2cccc3ccccc23)CCCC1	KCNH2 3.1 block -80
